Marburg entry inh – blocks Marburg virus binding to or entry into cells; Potency, µM (highest dose often 37.8 µM), for the others: at the top dose activity change, negative = inhibition, most hits filed as inhibitors; Marburg virus pseudotyped entry inhibition, cell reporter; 300,000 tested, 1.8% active; calls by dose curve; tested in HEK293 cells
Sm TGR inh – blocks Schistosoma mansoni thioredoxin glutathione reductase. 360,000 tested, 3% active. Potency, µM (highest dose often 114 µM), without a hit: at the top dose activity change, negative = inhibition, most hits filed as inhibitors. purified TGR, DTNB reduction, TNB absorbance 405 nm. Q962Y6; note: nearly all actives have a fitted effect of over 60% in size
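TGR 20 nM + NADPH 100 uM (dispensed conc.), cpd preinc 15 min RT; start with NADPH (500 uM addition) then DTNB (15 mM addition). Kinetic TNB absorbance, 405 nm filter. Four-parameter Hill fit across titration.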
FMDV antiviral – antivirals against foot and mouth disease virus; FMDV antiviral cell-based qHTS; Potency, µM (top dose mostly 57.9 µM), inactives show top-dose activity change, negative = inhibition, hits mostly inhibitors; 410,000 tested, 1.2% active; calls by dose curve; tested in HEK293T cells; note: read-out not given here; nearly all actives have a fitted effect of over 45% in size
HCV inh – inhibitors of hepatitis C virus infection | AID 651820 | 340,000 tested, 3.4% active | Potency, µM (top dose mostly 41.8 µM), for inactives: at the top dose activity change, negative = inhibition, usual class: inhibitors | Huh7.5.1 HCVcc-Cre infection, luciferase reporter, 44 h
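Infectious HCVcc-Cre (~0.5 moi) was added to cells just after compound, with cells seeded 4 h earlier at 1,000 per well. Luciferase activity after 44 h culture reported infection; substrate was incubated 15 min at room temperature before reading.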
Lassa entry inh – inhibitors of Lassa virus binding or cell entry | Lassa virus pseudotype entry inhibition, cell reporter | Potency, µM (doses to about 37.9 µM), inactives show at the highest dose activity change, negative = inhibition, hits mostly inhibitors | 300,000 tested, 1.2% active; calls by dose curve; tested in HEK293 cells; note: nearly all actives have a fitted effect of over 50% in size
RE007 growth inh – less growth of the S. pombe RE007 Vpr strain; S. pombe RE007 Vpr strain, BacTiter-Glo ATP luminescence, 24 h; Potency, µM (titrated, usually from 92.2 µM), without a hit: at the highest dose activity change, negative = less growth, hits mostly inhibitors; 360,000 tested, 0.21% active; AID 651644; active = well fitted falling curve with a large enough effect; inconclusive = small, poorly fitted or top-dose-only effect; inactive = no such curve, though single readings can be large or run the other way; note: nearly all actives have a fitted effect of over 50% in size
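Fission yeast strain RE007, carrying one chromosomally integrated HIV-1 vpr copy, was seeded at OD 0.01 in PMG+AL medium with 23 nL pinned compound. After 24 h at 30 °C and 99% humidity, viability was read by BacTiter-Glo luminescence.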
Active calls of the source: *; [ ] = remark or other dose. Shown are actives, neighbours in structure and some others; about 7.2% of the full set was active somewhere. Unless noted, calls come from the whole dose curve; as a rule, active = well fitted curve in the direction sought with a large enough effect; inconclusive = small, poorly fitted or top-dose-only effect, or another doubt; inactive = no such curve, though single readings can be large; an effect the other way counts as inactive or inconclusive. % is set by controls: 0 for no effect and ±100 for the full control effect; potency is the fitted concentration of half-maximal effect.

How did CCN(CC)c1ccc(/C=C2/C(=O)NC(=O)N(CC3CCCO3)C2=O)cc1 (centres undefined) do in these assays?
Marburg entry inh: 4%; Sm TGR inh: -26%; FMDV antiviral: inconclusive; HCV inh: inconclusive; Lassa entry inh: -22%; RE007 growth inh: 6%

What do the screens show for `COc1ccc(N2C(=O)CC(N3CCN(c4ccccc4)CC3)C2=O)cc1` (centres undefined)?
Sm TGR inh: -27%; FMDV antiviral: -10%; HCV inh: 7%; RE007 growth inh: -7%

Results for CSc1cccc(NC(=S)N2CCCN(Cc3ccc(F)cc3)C2)c1 ?
Marburg entry inh: 6.3µM*; Sm TGR inh: -3%; FMDV antiviral: -3%; HCV inh: -14%; Lassa entry inh: inconclusive; RE007 growth inh: -5%

How did CCCCn1c(NC(=O)c2ccccc2Cl)c(C#N)c2nc3ccccc3nc21 do in these assays?
Marburg entry inh: 21µM*; Sm TGR inh: -1%; FMDV antiviral: 0%; HCV inh: -22%; Lassa entry inh: -8%; RE007 growth inh: -2%

What do the screens show for `CCOc1ccc2ccccc2c1/C=N/n1cncn1`?
Marburg entry inh: 3%; Sm TGR inh: 3%; FMDV antiviral: 5%; HCV inh: 11µM*; Lassa entry inh: 0%; RE007 growth inh: 11%

Results for COc1ccccc1N1CCN(C(=O)Cn2c(=O)n3nc(-c4ccc(C)cc4)nc3c3ccccc32)CC1 ?
Sm TGR inh: 8%; FMDV antiviral: -25%; Lassa entry inh: inconclusive

Results for Cc1nn(Cc2ccc(Cl)cc2)c(C)c1NC(=O)c1noc2c1CCc1ccccc1-2 ?
Marburg entry inh: 17%[46.1 µM]; Sm TGR inh: 3%; FMDV antiviral: 40µM*; HCV inh: 2%; Lassa entry inh: -15%[46.1 µM]; RE007 growth inh: -6%

How did COc1cccc(CN(C)C(=O)c2[nH]c(C)c(C(C)=O)c2C)c1OC do in these assays?
Marburg entry inh: inconclusive; Sm TGR inh: -23%; FMDV antiviral: inconclusive; HCV inh: 11µM*; Lassa entry inh: -2%; RE007 growth inh: -1%

Results for Cc1ccc(N2C(=O)NC(NS(=O)(=O)c3ccc(Cl)cc3)(C(F)(F)F)C2=O)cc1C (centres undefined) ?
Marburg entry inh: 1%[46.1 µM]; Sm TGR inh: -1%; FMDV antiviral: 7%; Lassa entry inh: -29%[46.1 µM]

How did CC1CCc2[nH]c3ccc(C(=O)NCCCOC(C)C)cc3c2C1 (centres undefined) do in these assays?
Sm TGR inh: -34%; FMDV antiviral: -10%; HCV inh: 10µM*; RE007 growth inh: 4%

Results for COc1ccc(NC(=O)N2CC[C@@]3(CCCN(C(=O)c4ccc(OC)cc4)C3)C2)cc1 ?
FMDV antiviral: 6%

Results for COc1ccc(NC(=O)/C(=C\c2ccco2)NC(=O)c2ccco2)cc1 ?
Marburg entry inh: -25%[46.1 µM]; Sm TGR inh: -27%; FMDV antiviral: 5%; HCV inh: 2%; Lassa entry inh: -4%[46.1 µM]; RE007 growth inh: -8%

How did O=C(Nc1cc(Cl)cc(Cl)c1)c1ccno1 do in these assays?
Marburg entry inh: 5%[46.1 µM]; Sm TGR inh: 0%; FMDV antiviral: -9%; HCV inh: 0%; Lassa entry inh: 18%[46.1 µM]; RE007 growth inh: -20%

How did C/C(=N\Nc1ncc(Cl)cc1Cl)c1ccccn1 do in these assays?
Marburg entry inh: 0.89µM*; Sm TGR inh: -33%; FMDV antiviral: 5.6µM*; HCV inh: inconclusive; Lassa entry inh: inconclusive; RE007 growth inh: 22µM*

What do the screens show for `CCOC(=O)CC1(NC(=O)c2cc(COc3cccc(OC)c3)on2)CCCCC1`?
Sm TGR inh: -1%; FMDV antiviral: -22%; HCV inh: 10µM*; RE007 growth inh: -7%

What do the screens show for `CC(=O)c1cn(CCOc2ccccc2C)c2ccccc12`?
Sm TGR inh: -5%; FMDV antiviral: inconclusive; HCV inh: 0.79µM*; RE007 growth inh: 17%

What do the screens show for `CCOc1ccccc1Nc1nnc(SC(C)C(=O)Nc2nc(-c3ccccc3)cs2)s1` (centres undefined)?
Marburg entry inh: 3.5µM*; Sm TGR inh: 8%; FMDV antiviral: -17%; HCV inh: inconclusive; Lassa entry inh: 6.3µM*; RE007 growth inh: -1%

What do the screens show for `Cc1ccc(O)c(CNc2cccc3cccnc23)c1`?
Marburg entry inh: -10%; Sm TGR inh: 0%; FMDV antiviral: 6%; HCV inh: inconclusive; Lassa entry inh: -1%; RE007 growth inh: -24%

What do the screens show for `COc1cccc(CNC(=O)CSC2=Nc3ccccc3C3=NC(C)C(=O)N23)c1OC` (centres undefined)?
Sm TGR inh: 13%; FMDV antiviral: -10%; Lassa entry inh: inconclusive

How did COC(=O)c1ccc(Oc2nc(Nc3ccccc3)nc(N(C)C)n2)cc1 do in these assays?
Marburg entry inh: -19%; Sm TGR inh: 2%; FMDV antiviral: inconclusive; HCV inh: 11µM*; Lassa entry inh: -3%; RE007 growth inh: -16%

Results for COc1ccc(NC(=O)CN(C)S(=O)(=O)c2ccc3nc(C)sc3c2)cc1Cl ?
Marburg entry inh: -2%[46.1 µM]; Sm TGR inh: 1%; FMDV antiviral: inconclusive; Lassa entry inh: -2%[46.1 µM]

What do the screens show for `Cn1nc([N+](=O)[O-])nc1Oc1ccccc1F`?
Marburg entry inh: -10%[46.1 µM]; Sm TGR inh: 0%; FMDV antiviral: -11%; HCV inh: 29%; Lassa entry inh: inconclusive; RE007 growth inh: 38%

Results for CCOc1ccc(S(=O)(=O)Nc2nc3ccccc3nc2Cl)cc1 ?
Sm TGR inh: -27%; FMDV antiviral: -15%; HCV inh: -9%; RE007 growth inh: 5%

Results for CCOC(=O)N1CCN(C(=O)COc2cccc3c2CCN(Cc2ccc(F)cc2)C3=O)CC1 ?
Marburg entry inh: inconclusive; Sm TGR inh: -9%; FMDV antiviral: 14µM*; HCV inh: inconclusive; Lassa entry inh: -12%; RE007 growth inh: 6%

How did CCN(CC)c1ccc(NC(=O)c2ccc3c(c2)OCO3)c(C)c1 do in these assays?
Marburg entry inh: -23%[46.1 µM]; Sm TGR inh: 0%; FMDV antiviral: 14%; HCV inh: 11µM*; Lassa entry inh: -22%[46.1 µM]; RE007 growth inh: -11%

How did CCC1CCC2(CC1)NC(=O)N(CC(=O)Nc1cccc(S(=O)(=O)N(C)c3ccccc3)c1)C2=O (centres undefined) do in these assays?
Sm TGR inh: -1%; FMDV antiviral: -25%; HCV inh: 8.9µM*; RE007 growth inh: 4%

What do the screens show for `C/C(=N/NS(=O)(=O)c1ccc(Cl)cc1)c1ccncc1`?
Sm TGR inh: 28µM*; FMDV antiviral: 8%; HCV inh: 7%; RE007 growth inh: 1%
